Values without a mark were called inactive. The source made the active and inactive calls.

The assay can be described thus: CREB reporter modulators without forskolin, primary screen, cell-based, PC12, CRE-LacZ reporter, unstimulated (AID 1145). Particulars: no forskolin, luminescence, 4.5 h, higher = more signal, called active from +8 up or from −8 down.
Take `CC(C)[C@@H](OCc1ccccc1)[C@H](C)C=NOC[C@@H](O)COCc1ccco1`: the z-score was 1.99.

Consider `CC(C)(C)N1C(=O)[C@H]2[C@H]3[C@H](O)C=CC(=O)[C@@H]3CC[C@H]2C1=O`, for which the z-score was 1.06.

Turning to `CCOC(=O)[C@H](CC(C)C)NC(=O)CCC1CC(OC(=O)NCc2cccc3ccccc23)CC2(CCCC(COC(=O)NCCOC)O2)O1` (stereo partly drawn), the z-score is -0.526.

For the molecule `Cc1ccc(S(=O)(=O)n2c3ccccc3c3nnc(C(=O)c4ccccc4)nc32)cc1`, the z-score is 1.38.

On to `CCN1C(=O)[C@H]2[C@H]3[C@H](O)[C@H](O)CC(=NOC[C@H]4O[C@H](c5ccccc5)C=C[C@@H]4Oc4ccc(OC)cc4)[C@@H]3CC[C@H]2C1=O`, for which the z-score was 0.843.

Regarding `Cc1cc2c(c(=O)o1)[C@@H](O)[C@H]1O[C@H]1C2=O`, the z-score is -0.255.

For `C#CCCCON=C1C[C@@H](O)[C@@H](O)[C@@H]2[C@@H]3C(=O)N(c4cccc(Oc5ccccc5)c4)C(=O)[C@@H]3CC[C@H]12`, the z-score is -0.57.

Regarding `CC(CCN1CCc2nc(-c3ccccc3)c(-c3ccccc3)cc2C1)=NOC[C@@H](O)[C@H]1O[C@@H]2OC(C)(C)O[C@@H]2[C@H]1O`, the z-score is 2.25.

For the molecule `CC(CCN1CCc2nc(-c3ccccc3)c(-c3ccccc3)cc2C1)=NOC[C@@H](O)COCc1ccco1`, the z-score is -0.878.

Turning to `CSCC[C@@H]1NC(=O)CC=C[C@@H](C)COC(=O)[C@@H](C)COC1=O`, the z-score is -0.476.

In the case of `CC(=O)Nc1ccc([C@@H]2N[C@H](C(=O)O)CC[C@H]2C)cc1`, the z-score was -0.884.

As to `C#CCCCON=C1[C@H]2CCn3c(=O)n(-c4ccccc4)c(=O)n3[C@H]2[C@H](O)[C@@H]2O[C@H]12`, the z-score is -0.112.

On to `COC(=O)[C@@H]1CC[C@H](C)[C@@H](c2ccc(C)cc2)N1C(=O)c1ccc(C=NOC[C@@H](C)[C@H](OCc2ccccc2)C(C)C)cc1`, for which the z-score was 6.15.

For the molecule `CCOC(=O)[C@H](Cc1ccccc1)NC(=O)CCC1CC(OC(=O)NCc2cccc3ccccc23)CC2(CCCC(COC(=O)NCCC(C)C)O2)O1` (stereo partly drawn), the z-score is -0.525.

Take `C=CC[C@@H]1C=C[C@H](ON=C2[C@H]3CCn4c(=O)n(-c5ccccc5)c(=O)n4[C@H]3[C@H](O)[C@@H]3O[C@H]23)[C@@H](CO)O1`: the z-score was 0.164.

As for `CCOC(=O)[C@H](CC(C)C)NC(=O)CCC1CC(OC(=O)NCc2cccc3ccccc23)CC2(CCCC(COC(=O)NCCOc3ccccc3)O2)O1` (stereo partly drawn), the z-score is -0.526.

On to `C[C@@H](c1ccccc1)N1C(=O)[C@H]2[C@H]3[C@H](O)[C@H](O)CC(=NOCc4ccccc4)[C@H]3CC[C@H]2C1=O`, for which the z-score is 0.0687.

Regarding `CCCNC(=O)OC[C@H]1O[C@H](CCON=C(C)CCN2CCc3nc(CC)c(CC)cc3C2)C=C[C@@H]1Oc1ccc(OC)cc1`, the z-score is 10.3 (active).

With `CCCNC(=O)OC[C@H]1O[C@H](CCON=C(C)C)C=C[C@@H]1Oc1ccc(OC)cc1`, the z-score is -0.152.

On to `CC(=O)O[C@H]1C2=CO[C@H](C)[C@H]3[C@H]4C5=C([C@H](O)[C@H]6O[C@H]6C5=O)[C@H](OC4C)[C@@]23C(=O)[C@@H]2O[C@@H]21` (stereo partly drawn), for which the z-score was 0.831.

On to `C=CC[C@@H]1C=C[C@H](ON=C[C@@H](C)[C@H](OCc2ccccc2)C(C)C)[C@@H](CO)O1`, for which the z-score was 1.31.

Regarding `COC(=O)CC=C[C@@H](C)[C@@H](C=NOC(C)CN1CCCc2nc(C)c(C)cc21)OC` (stereo partly drawn), the z-score is -0.64.

Regarding `CC(CCN1CCCCc2nc(C)c(C)cc21)=NOC[C@@H](C)[C@H](OCc1ccccc1)C(C)C`, the z-score is 0.262.

In the case of `CON=C(C)CCC(=O)OC[C@H]1O[C@H](c2ccccc2)C=C[C@@H]1Oc1ccc(OC)cc1`, the z-score was 1.88.

Regarding `CON=CC[C@@H]1C=C[C@H](OC(C)=O)[C@@H](COC(C)=O)O1`, the z-score was -0.403.

In the case of `Cn1c(=O)n2n(c1=O)[C@H]1[C@H](O)[C@@H]3O[C@@H]3C(=O)[C@H]1CC2`, the z-score was -1.29.

Regarding `COc1ccc(COC(=O)NN=C2C[C@@H](O)[C@@H](O)[C@@H]3[C@@H]4C(=O)N(Cc5ccccc5)C(=O)[C@@H]4CC[C@H]23)cc1`, the z-score was 0.702.

`C#CCCCON=C1C[C@@H](O)[C@@H](O)[C@@H]2[C@@H]3C(=O)N(C(C)(C)C)C(=O)[C@@H]3CC[C@@H]12`: the z-score was 0.785.

Source of the values: PubChem BioAssay.
